A selection: hits, their analogues and other compounds. The true share with any hit is near 11%.
NS1 function inh – influenza NS1 inhibition. Potency, µM (doses to about 46.1 µM), without a hit: at the highest dose activity, positive = more growth. 270,000 tested, 0.4% active. AID 2326; calls by dose curve; also: actives are rising curves; nearly all actives have a fitted effect of over 50% in size
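Read-out: OD600 growth recovery of NS1-expressing budding yeast. Cells grown overnight at 30C in -URA glucose medium, washed, resuspended and diluted 1:100 in 2% galactose assay medium, pH 6.0. Same strain lacking NS1 served as positive control.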
Pf growth 96h – inhibits malaria parasite growth, 96 h | P. falciparum luciferase reporter growth, 96 h | Potency, µM (top dose mostly 28.7 µM), without a hit: at the top dose activity change, negative = inhibition, most hits filed as inhibitors | 320,000 tested, 6.9% active; also: % is scaled to controls: 0 for no effect and ±100 for the full control effect
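Readout is luminescence from an integrated firefly luciferase in P. falciparum. Red cells, 2% hematocrit and 0.05% parasitemia final, were cultured with compound through two parasite generations (96 hours) at 37 C, 5% CO2.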
Sm TGR inh – S. mansoni TGR enzyme inhibition | Potency, µM (titrated, usually from 114 µM), for the others: at the highest dose activity change, negative = inhibition, most hits filed as inhibitors | purified TGR, DTNB reduction, TNB absorbance 405 nm | 360,000 tested, 3% active | Q962Y6; also: % is scaled to controls: 0 for no effect and ±100 for the full control effect; nearly all actives have a fitted effect of over 60% in size
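First, TGR (20 nM dispensed) and NADPH were mixed with compound. Second, a 15 min room-temperature incubation followed. Third, further NADPH and then DTNB were added to start the reaction. Finally, TNB absorbance was monitored kinetically.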
Pf growth 48h – inhibits P. falciparum growth in the first generation, 48 h; P. falciparum luciferase growth in erythrocytes, 48 h; Potency, µM (series often up to 28.7 µM), inactives show top-dose activity change, negative = inhibition, actives largely listed as inhibitors; 310,000 tested, 5.9% active; AID 504832; also: % is scaled to controls: 0 for no effect and ±100 for the full control effect
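Luciferase-expressing parasites in RBCs, 2% Hct / 0.1% parasitemia final; RPMI 1640 + 0.5% Albumax; 37 C, 5% CO2, one generation; luminescence read-out, lower signal = inhibition.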
AMA1-RON2 inh – AMA1-RON2 (P. falciparum) interaction inhibition | AlphaScreen AMA1-biotinylated RON2 peptide binding | Potency, µM (highest dose often 58.2 µM), inactives show at the highest dose activity change, negative = inhibition, usual class: inhibitors | 360,000 tested, 0.2% active;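 also: 0% = vehicle wells and -100% = peptide control; nearly all actives have a fitted effect of over 45% in size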
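AMA1 (3D7) with his tag at 25 nM final met compounds first, then biotinylated RON2 peptide at 25 nM; detection used donor plus acceptor beads, 10 µg/mL apiece, read by AlphaScreen after 30 min at room temperature.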
The depositor's hits bear a star; u = inconclusive; x = no result given. Unless noted, calls follow the shape of the dose curve; as a rule, active = well fitted curve in the direction sought with a large enough effect; inconclusive = small, poorly fitted or top-dose-only effect, or another doubt; inactive = no such curve, though single readings can be large; an effect the other way counts as inactive or inconclusive. Potency is read from the fitted curve at half-maximal effect.

SMILES	NS1 function inh	Pf growth 96h	Sm TGR inh	Pf growth 48h	AMA1-RON2 inh
CN(Cc1ccc2nonc2c1)Cc1nc(Cc2cccc(F)c2)no1	-0.2%	13.1µM*	-3.3%	u	31.1%
COc1cc2c(C(=O)N3CCN(C)CC3)c(C)n(-c3ccccc3)c2cc1Br	-1.1%	1.47µM*	14.5%	4.65µM*	1.9%
CCOC(=O)c1c(/N=C/c2ccc(C)cc2O)sc2c1CCN(C)C2	-0.2%	u	11.7%	u	-4.2%
O=C(CSCc1c(Cl)cccc1Cl)NCc1ccco1	2.5%	13.1µM*	0.6%	u	-7.9%
COc1ccc(Cc2nc3ccc(C(=O)NCCCN4CCN(C)CC4)cc3o2)cc1	x	x	-4.1%	x	x
CN(C)S(=O)(=O)c1ccc(N2CCCC2)c(C(=O)Nc2nc(-c3ccc(F)cc3)cs2)c1	8.3%	u	-15.2%	9.28µM*	-7.2%
CN(C)c1ccc(C2CNC(c3ccc(Cl)c([N+](=O)[O-])c3)c3[nH]c4ccccc4c32)cc1 (centres undefined)	-52.0%	u	u	u	20µM*
CCn1c(COc2ccc(Cl)cc2)nnc1SCC(=O)Nc1ccc2c(c1)OCO2	-10.8%	10.4µM*	-0.6%	10.2%	-4.7%
CN(CCc1nc2ccc(Cl)cc2[nH]1)Cc1nc(CC2CC2)no1	-1.8%	u	u	-2.8%	4.8%
O=C(NN1C(=O)/C(=C/C=C/c2ccccc2)SC1=S)c1ccncc1	x	0.3%	-22.8%	22.8%	3.2%
CN(C)c1nc(N2CCN(c3ccc(F)cc3)CC2)c(C#N)c(=O)o1	13.4%	25.8%	6.6%	u	16.4%
CCOC(=O)C1CCCN(CCCc2ccccc2)C1 (centres undefined)	8.3%	3.29µM*	-41.6%	-29.0%	10.9%
O=C(CN1C2CCCC1CC(NC(=O)c1ccccc1)C2)Nc1nccs1 (centres undefined)	-2.1%	9.28µM*	0.0%	u	3.7%
CCc1ccc(C2CC(=O)Nc3c2c(=O)n(C)c2ncnn32)cc1 (centres undefined)	x	x	2.7%	x	x
C#CCOCCOCCOCCNc1nc(N2CCN(C(=O)CCCCCCCCCCNC(=O)[C@H](CO)n3cc(CCCCCN)nn3)CC2)nc(N2CCN(C(=O)CCCCCCCCCCNC(=O)[C@H](CCCN=C(N)N)n3cc(C[C@@H](C)CC)nn3)CC2)n1	x	2.62µM*	44.7µM*	3.29µM*	x
COc1ccc(-c2cnc(SCC(=O)Nc3ccc4c(c3)OCO4)n2Cc2ccco2)cc1	-55.7%	x	-23.7%	x	14.1µM*
CCOc1ccc(CNC(=O)c2cccn2-c2nnc(N3CCCCC3)s2)cc1OC	x	x	-9.9%	x	x
Cc1ccc(CN2C(=O)C3CCCN3c3ccc(C#N)cc32)cc1 (centres undefined)	14.3%	1.65µM*	-21.9%	u	x
Cc1ccc(-c2nc(CSCC(=O)N3CCN(C(=O)c4ccco4)CC3)c(C)o2)cc1	4.5%	2.4%	39.8µM*	x	3.3%
COc1ccc(C(=O)NCc2ccc3c(c2)OCO3)cc1S(=O)(=O)N(C)Cc1ccccc1	22.7%	-15.7%	4.5%	1.0%	-5.9%
CN1C[C@@H](NS(=O)(=O)N(C)C)C[C@@H]2c3cccc4c3c(cn4C)C[C@H]21	x	13.5µM*	x	-45.9%	x
CCOC(=O)c1c(C)oc2c1c(C=NC1CCS(=O)(=O)C1)c(O)c1ccccc12 (centres undefined)	-1.1%	-19.9%	-4.7%	u	0.0%
CC1CN=C(Nc2cccc(S(=O)(=O)N(C)C)c2)S1 (centres undefined)	x	19.2%	-3.7%	-16.2%	-4.0%
COc1cccc(OCC(O)CNC(C)c2ccccc2)c1 (centres undefined)	-3.4%	u	-12.9%	-29.5%	1.4%
O=[N+]([O-])c1ccc2c(c1)nc1n2CCN(c2ccccc2)C1	-40.9%	u	28.2µM*	u	28.4%
O=C(NC1CCCCC1)C(c1ccccc1F)n1c(=O)c(-c2cc3ccccc3[nH]2)nc2ccccc21 (centres undefined)	x	x	x	x	64.8%
CCOC(=O)c1c(C)oc2c1c(C(c1ccncc1)N1CCOCC1)c(O)c1ccccc12 (centres undefined)	-103.7%	-1.4%	1.26µM*	u	u

From PubChem BioAssay
